# Measurements: article PMC10726135, “HNF4α isoforms regulate the circadian balance between carbohydrate and lipid metabolism in the liver”
# Whole data set: some 18,000 sequences, median “log2 normalized intensity” near 0.39, cut for the highest 2% near 6.6. Many of the other results were omitted from the sample, so the highest values are more common in it than they were.
# Target: T1, HNF4alpha2 (COS-7 nuclear extract) (Homo sapiens, UniProt P41235 1-474)
# T1 sequence: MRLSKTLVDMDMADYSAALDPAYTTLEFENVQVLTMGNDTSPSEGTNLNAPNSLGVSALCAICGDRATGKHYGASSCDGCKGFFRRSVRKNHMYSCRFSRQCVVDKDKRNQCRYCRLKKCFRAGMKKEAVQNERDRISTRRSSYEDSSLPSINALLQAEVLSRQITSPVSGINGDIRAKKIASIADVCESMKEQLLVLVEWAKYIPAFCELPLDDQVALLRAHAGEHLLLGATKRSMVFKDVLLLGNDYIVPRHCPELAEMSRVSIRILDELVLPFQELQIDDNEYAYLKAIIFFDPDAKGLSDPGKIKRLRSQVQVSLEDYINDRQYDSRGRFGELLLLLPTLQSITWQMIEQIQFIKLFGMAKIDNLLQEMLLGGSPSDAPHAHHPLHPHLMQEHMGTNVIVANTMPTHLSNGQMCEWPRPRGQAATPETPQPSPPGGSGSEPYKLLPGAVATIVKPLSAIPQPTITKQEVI
# Assay: protein-binding microarray; COS-7 nuclear extract on double-stranded Agilent 4x180k PBM; binding buffer, salt, pH and temperature not given in the material; high values mean tight binding
# Conditions: chain copies: 2; label: 3' end of strand 1 on the slide; dsDNA, one strand shown
# Method in brief: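 Binding signal is the background-corrected, normalized gProcessedSignal calculated by Agilent software. It was measured by applying nuclear extracts of COS-7 cells transiently transfected with a human HNF4α isoform expression vector to a custom Agilent SurePrint G3 4x180k array of ~44,000 double-stranded ~60-nt test sequences in quadruplicate, then imaging bound HNF4α on an Agilent G2565CA scanner at 2-µm resolution.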
row,Sequence,binding signal [log2 normalized intensity]
1,TTGAACCTTGGGTCTGTAATCTCACAACTCGCCTAGGGAGATTAGAGTATCGGTCGA,1.47
2,CTGGCATCTGGTCAGGGGTCAAGAAGCTCTGCCTAGGGAGATTAGAGTATCGGTCGA,2.21
3,GGGTGGGGTGCTGCCTTTCCTGTGACTTTTGCCTAGGGAGATTAGAGTATCGGTCGA,1.74
4,TGAATTCTGCAGCAGATGGCCAGCCTTTGGGCCTAGGGAGATTAGAGTATCGGTCGA,-0.936
5,AAGTGACCCTGGTCTTTGCCCTTTCCTAGAGCCTAGGGAGATTAGAGTATCGGTCGA,3.39
6,CTTTTCTGCTTTTGGAATTTGACCTCATTTGCCTAGGGAGATTAGAGTATCGGTCGA,6.91
7,GGCGTGACCCCCACTGCCTGCCTGCCAACTGCCTAGGGAGATTAGAGTATCGGTCGA,2.89
8,AACTTCTTCCAATGAAAGGTTAACCTGCTGGCCTAGGGAGATTAGAGTATCGGTCGA,1.36
9,TCACCCTCTCCACCCCCATGCAAGTTCCCAGCCTAGGGAGATTAGAGTATCGGTCGA,5.26
10,CTATTAGGTCTTTGAAGTTGTCTTATCACCGCCTAGGGAGATTAGAGTATCGGTCGA,1.34
11,GAGTTGGGGACAAAGTTCAAGGTCCAGCCTGCCTAGGGAGATTAGAGTATCGGTCGA,5.28
12,TACTGGGGATGGACTTTGGCCCTCAGCCCAGCCTAGGGAGATTAGAGTATCGGTCGA,8.56
13,TCTTTCAGTGTTGACCTTTGAACATTTCTTGCCTAGGGAGATTAGAGTATCGGTCGA,8.04
14,GGACCTGAGGCTTTTGAGTCAATAATGGACGCCTAGGGAGATTAGAGTATCGGTCGA,1.21
15,TTCATCCCCACCCCCACTGCCTGACCCCAAGCCTAGGGAGATTAGAGTATCGGTCGA,7.59
16,AGAATATTAGATGATAAGGGTGAAAAGATAGCCTAGGGAGATTAGAGTATCGGTCGA,-0.989
17,ATGTGGTCCTAAGACTAACCTTTGACCATCGCCTAGGGAGATTAGAGTATCGGTCGA,7.45
18,ATGCAAAGCCCTGGCTGACCTTTAGCCTGGGCCTAGGGAGATTAGAGTATCGGTCGA,6.54
19,AAGTTCAAGTAGATAAAATCAAACAGATGTGCCTAGGGAGATTAGAGTATCGGTCGA,1.02
20,ATGACCTTTGAGCAATAGGAAATGGGAGGGGCCTAGGGAGATTAGAGTATCGGTCGA,2.34
21,ATAGTTGACCCTTGAACAATGTGGGGGTCGGCCTAGGGAGATTAGAGTATCGGTCGA,3.7

row,Sequence,binding signal [log2 normalized intensity]
1,ATTGGCCCTTTGACCTTTAATCAAGGGCTGGCCTAGGGAGATTAGAGTATCGGTCGA,5.08
2,CAACTGACATCTGGAAATGTTTGTAGGGACGCCTAGGGAGATTAGAGTATCGGTCGA,0.308
3,TTAGGATGACCTTTAGATTCTTACAGGCAAGCCTAGGGAGATTAGAGTATCGGTCGA,3.63
4,GAGCTCAGTCACAGCAGTGGACTTTGACCTGCCTAGGGAGATTAGAGTATCGGTCGA,11.2
5,CTATCACTGTCTAGCTGTGTAACCCTGGACGCCTAGGGAGATTAGAGTATCGGTCGA,1.48
6,GAGACAGCTCCACAGCTGGACTTTGGCTGCGCCTAGGGAGATTAGAGTATCGGTCGA,5.41
7,TAGACCAGCCAATTCTACTGGAAGTAGGTAGCCTAGGGAGATTAGAGTATCGGTCGA,0.854
8,TGCAGCCCTGCCACTCTTTTTTAGACTTTGGCCTAGGGAGATTAGAGTATCGGTCGA,3.72
9,TGCTAGAGTACTTGGACTTTAACCTTTAGAGCCTAGGGAGATTAGAGTATCGGTCGA,9.24
10,CCTTTGGACTGTCCTTTGCTAGATTCTTTCGCCTAGGGAGATTAGAGTATCGGTCGA,2.01
11,GAGAGAATGACCCTTGCTTGACCCATTATGGCCTAGGGAGATTAGAGTATCGGTCGA,2.36
12,ATCTTTGACCTGGAGCATGACCCTTTGCAGGCCTAGGGAGATTAGAGTATCGGTCGA,2.68
13,AAAAGTGACCTTTGCTCCAGTTCCCAATAAGCCTAGGGAGATTAGAGTATCGGTCGA,5.9
14,GGGCACCGCCTCCACACCCCAGCCTGCCCTGCCTAGGGAGATTAGAGTATCGGTCGA,3.1
15,ATCCCGTGGACTTTGCCTGCCCATCCCGTGGCCTAGGGAGATTAGAGTATCGGTCGA,3.13
16,CAGTAACTGTCATGGATGACCTCTTTTAGTGCCTAGGGAGATTAGAGTATCGGTCGA,3.08
17,GAAACCCTAAACCTGCAAACCTTTGACCTTGCCTAGGGAGATTAGAGTATCGGTCGA,5.31
18,AATTACCATTCTTGAGGACAGGCCAAATCCGCCTAGGGAGATTAGAGTATCGGTCGA,0.0816
19,GTTGGACTTTGGACCTTTGTGTGTGTGTGTGCCTAGGGAGATTAGAGTATCGGTCGA,7.93
20,CTGGGCCCTGCCTGACCTGCCCTTTGTCCCGCCTAGGGAGATTAGAGTATCGGTCGA,6.28
21,CTGAATAAAACAAACTCATTTTGATCTTTGGCCTAGGGAGATTAGAGTATCGGTCGA,2.24
